# Only some compounds are listed: those with a hit (about 21% of all), similar ones and a draw of the others.
# Pf growth 96h: inhibits malaria parasite growth, 96 h. 320,000 compounds, 6.9% hits. P. falciparum luciferase reporter growth, 96 h. Potency, µM (top dose mostly 28.7 µM), most hits filed as inhibitors
#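 Plates of compound plus infected erythrocytes (2% hematocrit, 0.05% parasitemia final) incubate 96 hours, 37 C, 5% CO2. Detection reagent added; reduced luminescence from the parasites' luciferase reporter flags inhibition.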
# Shiga toxin inh: blocks Shiga toxin action in Vero cells. 290,000 compounds, 9.2% hits. inhibition, % at 38.7 µM. AID 2315. Vero cells, Shiga toxin protein synthesis inhibition reporter; in the data active = inhibition mostly above about 28%, no sharp cut-off; inactive = mostly below about 43%
# HCMV antiviral: blocks human cytomegalovirus replication | HFF cells, HCMV-luciferase reporter, 72 h; hits give low values | 410,000 compounds, 4.5% hits | activity change, negative = inhibition, % at 57.5 µM; in the data active = activity change below about -60%; inconclusive = no clear call, values can overlap the other calls; inactive = above about -39%
#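 Screen run at 2 compound doses on HFFs infected with reporter HCMV, MOI 1 PFU/cell. Luciferase activity from cell lysates at 72 h post infection gave inhibition relative to buffer-only and Salinomycin wells.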
# HCV inh: HCV inhibition. AID 651820. Potency, µM (highest dose often 41.8 µM), actives largely listed as inhibitors. Huh7.5.1 HCVcc-Cre infection, luciferase reporter, 44 h. 340,000 compounds, 3.4% hits
#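 1,000 cells/well; 4 h culture; + compound; + HCVcc-Cre (~0.5 moi); 44 h; luciferase substrate, RT 15 min; read 15 sec.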
# Pf growth 48h: inhibits P. falciparum growth in the first generation, 48 h; Potency, µM (highest dose often 28.7 µM), actives largely listed as inhibitors; AID 504832; P. falciparum luciferase growth in erythrocytes, 48 h; 310,000 compounds, 5.9% hits
#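 Luminescence readout; reporter = integrated firefly luciferase in P. falciparum. RBC culture at 2% hematocrit, 0.1% parasitemia final, 37 C/5% CO2; decreased signal taken as growth inhibition.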
# CHX counter: counter-screen hit for Shiga toxin inhibitors, cycloheximide; cell reporter, cycloheximide protein synthesis inhibition counterscreen; max response, %; 300,000 compounds, 12% hits; AID 2314; in the data active = max response mostly above about 13%, no sharp cut-off; inactive = mostly below about 14%; note: read at 38.3 µM for the half of the compounds with a filed dose
# A number is an active result; 0 = inactive; ? = inconclusive; - = no result given; + = active, no number; [ ] = another dose, or the depositor's remark. Unless noted, calls come from the whole dose curve; as a rule, active = well fitted inhibition curve with a large enough effect; inconclusive = small, poorly fitted or top-dose-only effect, or another doubt; inactive = no such curve, though single readings can be large or run the other way.
SMILES,Pf growth 96h,Shiga toxin inh,HCMV antiviral,HCV inh,Pf growth 48h,CHX counter
N#C/C(=N\Nc1ccc(Cl)cc1)C(=O)c1ccccc1,-,0,-99,22µM,0,0
CCCCP(=O)(CCCC)Cc1ccccc1O,?,0,0,0,15µM,0
Cc1ccc(C(=O)Oc2ccc3c(c2)ncn3C)cc1,0,99,0,0,0,49
CCOc1ccc(/C=C(\C#N)C(=O)Nc2sc3c(c2C(=O)OC)CCC3)cc1OC,-,-,0,-,-,-
COc1cccc(C(=O)NCCSc2c(C)[nH]c3ccccc23)c1OC,?,0,0,13µM,?,0
Cc1cccc2c1c1ccc3c(c1n2C)C(=O)C=CC3=O,?,0,0,0,11.7µM,0
O=C1NC(Cc2ccc(O)cc2)c2nc3cc(Cl)ccc3c(=O)n2-c2cc3ccccc3cc21 (centres undefined),-,-,-100,-,-,-
COc1ccc2nc(NC(=O)c3ccc(S(=O)(=O)N4CCC(C)CC4)cc3)sc2c1,-,-,0,-,-,-
COc1ccc(-c2cc3nnc(-c4ccccc4)nc3s2)cc1,0,+,0,0,0,50
CN(N=Nc1ccc([N+](=O)[O-])cc1)c1ccccc1,0,54,0,0,0,68
O=C1[C@@H]2Cc3c([nH]c4ccccc34)C(c3ccccc3)N2C(=O)CN1C1CCN(Cc2ccccc2)CC1 (some centres undefined),0.74µM,0,-76,0,0[0.00184 µM],0
CCOC(=O)C1CCN(C(=O)CSc2n[nH]c(-c3ccccc3)n2)CC1,-,-,0,-,-,-
COC(=O)Cc1c(C)c2ccc3c(c2oc1=O)CN(Cc1ccccc1Cl)CO3,-,-,0,-,-,-
CCCCC(=O)Nc1cc(C)c(NC(=O)c2ccco2)cn1,?,0,0,0,0,0
O=C(c1ccc(S(=O)(=O)c2ccccc2Cl)c([N+](=O)[O-])c1)N1CCCCCC1,13µM,0,-65,?,?,0
COc1ccc2cc(C(=O)C3CCCN(C(=O)c4cc5nc(C)cc(C)n5n4)C3)ccc2c1 (centres undefined),0,0,0,0,0,0
Cc1ccc(N2C(=O)CCSC23C(=O)N(Cc2ccc(F)cc2)c2ccccc23)cc1 (centres undefined),-,-,0,-,-,-
COc1ccc(-c2cc(C)no2)cc1S(=O)(=O)N(C)c1cccc(C)c1,?,0,0,?,?,0
O=C1/C(=C/c2ccc(O)c([N+](=O)[O-])c2)SC(=S)N1Cc1ccccc1,?,0,-61,0,0,0
Nc1nc(COc2ccccc2)cs1,0,0,0,0,-,0
COc1ccc2[nH]c(=O)c(CN(Cc3ccccc3)Cc3nnnn3CC3CCCO3)cc2c1 (centres undefined),0[5.75 µM],0,0,0,0,0
Nc1nc(CN2CCN(C(c3ccccc3)c3ccccc3)CC2)nc(Nc2ccccc2)n1,4.65µM,0,0,?,8.28µM,0
CCSc1nncn1/N=C/c1ccc(OC)c(OC)c1,0,32,0,0,0,21
CC(=O)C1=C(c2ccccc2)NC(=S)NC1c1ccc(O)c(O)c1 (centres undefined),13µM,0,0,0,0[5.75 µM],0
COc1ccc(N2C(=O)C3CCCCC3C2=O)cc1NC(=O)c1ccccc1 (centres undefined),0,0,0,0,0,0
SMILES,Pf growth 96h,Shiga toxin inh,HCMV antiviral,HCV inh,Pf growth 48h,CHX counter
Oc1ccc(/C=N/N=C/c2ccc(O)c(O)c2)cc1O,?,21,0,0,?,23
COc1ccc(CN(C(=O)c2snc(C(N)=O)c2N)C(C(=O)NC(C)(C)C)c2ccco2)cc1 (centres undefined),9.3µM,0,0,0,?,0
Cc1cc(NC(=O)c2ccccc2F)ccc1-c1nc2ccccc2s1,-,-,0,-,-,-
CCSc1nnc(NC(=O)NC(C)(C(F)(F)F)C(F)(F)F)s1,?,0,-67,0,?,0
CCc1nc2oc3ccccc3c(=O)c2cc1C(=O)OC,0,51,-,?,0,24
COc1ccc(CCNC(=O)c2c(C)oc3ncnc(N4CCOCC4)c23)c(OC)c1,-,-,0,-,-,-
CCN1CCc2c(sc(-n3cccc3)c2C(C)NC(=O)Nc2ccc(Br)cc2)C1 (centres undefined),-,-,0,-,-,-
Cc1c(NC(=O)c2cc3ccccc3oc2=O)c(=O)n(-c2ccccc2)n1C,0,86,0,0,-,42
COC(=O)c1cccc(NC(=O)c2cccc(-n3cnnn3)c2)c1,-,-,0,-,-,-
CCOCC(=O)Nc1cc(C(F)(F)F)ccc1Oc1cccc(Br)c1,0.465µM,0,0,0,?,0
N#Cc1cccc(Nc2ncnc3c2cnn3-c2cccc(Cl)c2)c1,-,-,0,-,-,-
COC(=O)/C(=C\Nc1ccccc1N)c1ncc(C(F)(F)F)cc1Cl,0,101,0,0,-,68
COC(=O)CCN(c1ccccc1)S(=O)(=O)c1cc(-c2cc(C)no2)ccc1OC,10µM,0,0,0,?,0
Cc1ccc(C)c(NC(=O)CN(C)C(=O)CN2C(=O)C3CCCCC3C2=O)c1 (centres undefined),0,-,0,0,0,-
COc1ccc2[nH]c(C(=O)Nc3ccc4c(c3)OCO4)cc2c1,0,99.5,0,0,0,53.2
O=c1c2c(nc3cc(-c4ccc(Br)cc4)[nH]n13)CCCC2,?,0,0,?,0,0
CC1=C(C(=O)Nc2cccnc2)C(c2ccc(F)cc2)n2nc(SCc3ccccc3F)nc2N1 (centres undefined),-,-,0,-,-,-
O=C1c2ccccc2C(=O)N1CCOc1ccccc1,-,-,0,0,-,-
CC(=O)N1c2ccccc2C(=O)C1N1CCN(c2cccc(Cl)c2)CC1 (centres undefined),-,-,0,-,-,-
COc1ccc(Br)cc1/C=N/Nc1ccccn1,?,0,0,11µM,0,0
N#CC(c1ccc(Cl)nn1)c1ccc(Cl)cc1Cl (centres undefined),-,0,0,11µM,0,0
Oc1c(C(Nc2ccccn2)c2ccccc2F)ccc2cccnc12 (centres undefined),-,0,-95,-,-,0
O=C(NNCc1ccccc1)c1ccccn1,-,-,0,0,-,-
Cc1cc(C(C)(C)C)ccc1OCCCCN1CCCC1,0,0,0,22.4µM,?,30.4
CC(C)Oc1ccccc1OCCCOc1cccc2cccnc12,0,0,0,?,0,0

# High-throughput results from PubChem BioAssay.
